High-throughput results deposited in PubChem BioAssay by National Center for Advancing Translational Sciences (NCATS).
An excerpt weighted towards active compounds, which were near 2.6% of everything screened.
GLP1R inv ag: GLP-1 receptor (human) inverse agonism | P43220 | HEK293 GLP-1R CRE-luciferase, luminescence, 24 h; GLP-1R form is constitutively active | Potency, µM (titrated, usually from 38.3 µM), without a hit: at the highest dose activity change, negative = inhibition, actives largely listed as inhibitors | 410,000 compounds, 1.6% hits; further: on the % scale 0 is the no-effect control and ±100 the full control effect; nearly all actives have a fitted effect of over 55% in size
Target sequence (P43220 whole entry, looked up): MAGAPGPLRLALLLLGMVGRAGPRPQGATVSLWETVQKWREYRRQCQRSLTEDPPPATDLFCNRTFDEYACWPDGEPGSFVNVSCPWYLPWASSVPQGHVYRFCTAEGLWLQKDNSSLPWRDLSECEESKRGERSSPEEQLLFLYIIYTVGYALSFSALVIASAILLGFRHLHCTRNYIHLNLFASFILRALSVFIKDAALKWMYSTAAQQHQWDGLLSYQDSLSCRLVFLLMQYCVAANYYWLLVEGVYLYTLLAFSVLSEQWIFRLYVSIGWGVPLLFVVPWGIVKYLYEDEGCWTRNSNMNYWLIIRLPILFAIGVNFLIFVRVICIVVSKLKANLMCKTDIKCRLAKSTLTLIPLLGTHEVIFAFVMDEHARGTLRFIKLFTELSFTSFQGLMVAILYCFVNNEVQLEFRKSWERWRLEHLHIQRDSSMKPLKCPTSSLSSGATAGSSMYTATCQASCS
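HEK293 cells stably co-expressing constitutively active GLP-1R and a cAMP-responsive luciferase reporter were seeded in DMEM with 10% Nu serum, given compounds after 12 h, and incubated 24 h at 37 deg C. Luminescence was then read.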
GLP1R ag: GLP-1 receptor (human) agonism; Potency, µM (titrated, usually from 45.6 µM), for inactives: top-dose activation, most hits filed as activators; 380,000 compounds, 0.007% hits; P43220; HEK293 GLP-1R CRE-luciferase, luminescence, 4-6 h; cells express a hypersensitive GLP-1R form; further: % of control where 0% means no effect
BRCA1 expr act: BRCA1 expression activation; MCF7-BRCA1-FFLuc reporter, luminescence, 48 h; response scale: scaled: vehicle 0%, 10 µM genistein 100%; Potency, µM (series often up to 46.1 µM), without a hit: at the top dose activation, hits mostly activators; 380,000 compounds, 1.1% hits; AID 624202; further: nearly all actives have a fitted effect of over 80% in size
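Reporter cells (MCF7, BRCA1 promoter-firefly luciferase) received library compounds across a concentration series for 48 h. End-point luminescence was measured and concentration-effect curves derived after normalization.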
GLP1R cytotox: cytotoxic in the GLP-1 receptor inverse agonist counter-screen; HEK293 cAMP-luciferase reporter cells, luminescence, 24 h; Potency, µM (highest dose often 38.3 µM), without a hit: top-dose activity change, negative = inhibition, actives largely listed as inhibitors; 410,000 compounds, 0.13% hits; AID 624418;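 further: loss of luciferase light is scored as toxicity; on the % scale 0 is the no-effect control and ±100 the full control effect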
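1536-well qHTS counterscreen of the MLSMR; 200 cells/uL, 12 h pre-incubation, 23 nL cpd, 24 h at 37 deg C 5% CO2, luciferase detection reagent, 12 min RT, luminescence. Inhibition = undesired.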
* hit, by the source's call; i = inactive; ? = inconclusive; . = no result given. The call rests on the fitted dose curve; in most records, active means well fitted curve in the direction sought with a large enough effect; inconclusive means small, poorly fitted or top-dose-only effect, or another doubt; inactive means no such curve, though single readings can be large; an effect the other way counts as inactive or inconclusive. Potency means the concentration at half of the fitted maximal effect.

SMILES	GLP1R inv ag	GLP1R ag	BRCA1 expr act	GLP1R cytotox
CC(=O)Oc1ccc(C(=O)Nc2cccc(C(=O)c3ccc(C)c(C)c3)c2)cc1	13µM*	2%	-41%	?
COc1ccccc1OCc1cc(-c2ccccc2)no1	1%	-3%	2.8µM*	-2%
CC(=O)Oc1ccc(/C=N/NC(=O)c2ccc(N(C)S(=O)(=O)c3ccccc3)cc2)cc1	?	3%	-1%	-10%
Cc1ccc2[nH]c(=O)c3cc(C(=O)NCCCN4CCC(C)CC4)sc3c2c1	-9%	.	.	11%
C/C(=N\NC(=O)C(C)n1nc(C)c([N+](=O)[O-])c1C)c1ccccc1O (centres undefined)	?	1%	-94%	3.2µM*
O=C(NC(=S)Nc1ccc(Cl)cc1)c1ccccc1	14%	20%	27%	-1%
Cc1ccc(NS(=O)(=O)c2ccc(C(=O)N3CCN(c4ccccn4)CC3)cc2)cc1	?	1%	-45%	-13%
O=C(CC(c1ccccc1)c1ccccc1)Nc1ccc(Cl)cn1	5µM*	-7%	-68%	?
Cc1cc(C)c(S(=O)(=O)NCCc2cc3c(C)ccc(C)c3[nH]c2=O)c(C)c1	-1%	0%	20%	2%
Cc1ccc(S(=O)(=O)N2CCC(C(=O)Nc3cc(C(F)(F)F)ccc3N3CCOCC3)CC2)cc1C	13µM*	6%	-26%	-10%
CCOc1ccc(NC(=O)Cn2c(CCC(=O)O)ccc2-c2ccc(Cl)cc2)cc1	-10%	.	.	1%
CNC(=O)c1c(O)c2cccc3c2n(c1=O)CCC3	1.8µM*	4%	-91%	?
O=C(NC(=S)Nc1cccnc1Cl)c1ccc(F)cc1	9%	9%	10µM*	?
O=C(Nc1cccnc1)OCc1ccccc1	13%	2%	?	13%
O=C(C[N+]1(CCO)CCOCC1)c1ccc(F)c2ccccc12	.	.	-47%	.
CCOC(=O)C(=O)Cc1nc(OCc2ccccc2)cc(OCc2ccccc2)n1	10µM*	16%	-27%	18%
CC(C)=CCC[C@H](C)C[C@@H]1Cc2[nH][nH]c(=O)c2[C@H](c2ccc(Cl)cc2)O1	?	6%	7%	1%
O=[N+]([O-])c1cc(/C=N/N2CCCCC2)ccc1Cl	?	20%	11µM*	0%
CCOc1ccc(C(=O)O/N=C(\N)c2ccccn2)cc1	2.5µM*	-8%	0%	?
C=CCNC(=S)NNC(=O)COc1ccc2cc(Br)ccc2c1	?	7%	10µM*	3%
Cc1cnc(C(=O)O)cn1	.	-5%	.	.
Cc1ccccc1-c1ocnc1C(=O)Nc1ccccc1NC(=O)c1ccccn1	4µM*	13%	-66%	?
CCOC(=O)c1cc2c(ccn2C)n1CC(=O)N(Cc1ccccc1)c1ccc(F)cc1	?	-1%	-8%	11%
Cc1cc2c(cc1C)-c1nnnn1C(N1CCC(Cc3ccccc3)CC1)C(=O)N2 (centres undefined)	?	.	.	-6%
CCCCNc1c(-c2ccc(SC3CCCCC3)c(OC)c2)nc2ccc(C)cn12	8.9µM*	-3%	-41%	0%
SMILES	GLP1R inv ag	GLP1R ag	BRCA1 expr act	GLP1R cytotox
CNC(=O)c1c(NC(=O)c2ccc(S(=O)(=O)N3CCCc4ccccc43)cc2)sc2c1CCN(C)C2	4.5µM*	14%	-5%	3%
CN1CCN(CCOc2ccc(Cc3ccccc3)cc2)CC1	11µM*	7%	6%	-1%
O=c1oc2c(CN3CCOCC3)c(O)ccc2c2ccccc12	22%	8%	14µM*	3%
O=C(OCCN1C(=O)c2cccc3c(N4CCOCC4)ccc(c23)C1=O)c1ccccc1Cl	?	2%	-65%	i
CCCNC(=O)c1c(NC(=O)c2ccccc2F)sc2c1CCCCC2	7%	.	.	-5%
Cc1cc(-c2nc(-c3ccc(C(C)(C)C)cc3)no2)no1	7%	-6%	7.1µM*	9%
CCOc1ccc(-c2cccc(NS(=O)(=O)c3ccccc3C(F)(F)F)c2)nn1	19%	.	.	-12%
OCCN1CCN(Cc2cc(Cl)c3cccnc3c2O)CC1	?	-8%	-104%	?
COCC1=C(C(=O)OC(C)OC(=O)OC(C)C)N2C(=O)C(NC(=O)/C(=N/OC)c3csc(N)n3)[C@H]2SC1 (some centres undefined)	.	-2%	.	.
CCOC(=O)c1c(NC(=O)/C=C/C(=O)O)sc(C)c1-c1ccc(Cl)cc1	5µM*	-5%	-74%	?
O=C(NC(=S)Nc1cccc([N+](=O)[O-])c1)c1ccccc1	2%	-3%	11µM*	-6%
COc1ccc(CS(=O)(=O)CC(C)(O)c2ccccc2Cl)cc1 (centres undefined)	-23%	19%	-1%	-4%
CCOc1ccc(-n2c(C)cc(/C=C3/C(=N)N4C(=NC3=O)SN=C4S(C)(=O)=O)c2C)cc1	-24%	4%	3%	6%
COc1ccc(-n2cc(CNC(C)c3ccncn3)c(-c3cccc(F)c3)n2)cc1 (centres undefined)	?	8%	0%	3%
C=CCc1cc(C=O)cc(OC)c1OCc1ccc(Cl)cc1	10µM*	2%	-42%	-5%
S=C1NC2(CCCCC2)NN1c1ccccc1	?	7%	-16%	-24%
CC(C)CNC(=O)c1oc2ccccc2c1COc1ccccc1	5µM*	19%	-3%	-9%
COc1cccc(NC(=O)Nc2ccc3nsnc3c2)c1	?	-5%	7.1µM*	?
CC1=NN(C(=O)c2ccccc2)C(O)(c2ccc(Br)cc2)C1 (centres undefined)	4µM*	9%	-38%	-19%
COc1ccc(-c2cc3nc(-c4ccc(Br)cc4)cc(C(F)(F)F)n3n2)cc1	6%	.	.	16%
Cc1cccc(-c2noc(CN(C3CCCCC3)S(=O)(=O)c3ccc(F)cc3)n2)c1	2%	.	.	3%
O=C(NCCc1ccccc1)c1ccc(Cl)c([N+](=O)[O-])c1	9%	5%	4µM*	4%
O=C(O)c1ccccc1-c1ccccc1C(=O)Nc1ccccc1	-2%	-11%	1%	-13%
CCOC(=O)Cc1ccc(NC(=O)c2ccc(C(C)(C)C)cc2)cc1	5µM*	-11%	-79%	-20%
Cc1ccc(-c2ccc(=O)n(CC(=O)Nc3ccc(C)cc3Cl)n2)cc1	4%	.	-2%	7%
